Test results as given in PubChem BioAssay AID504652 (National Center for Advancing Translational Sciences (NCATS), 2011).
“And” between values parts separate entries of the source, which are not always exact repeats. Identical values can stand only once. In all, about 360,000 compounds went through this assay and about 11,000 (3.1%) were called active. What follows is part of a selection rich in actives, with near analogues and random picks from the rest. Values without a mark were called inactive. No stated cut-off is given here; in the data, active means activity change below about -30%; inactive means the rest.

Target: D(1A) dopamine receptor (Homo sapiens) (UniProt P21728)
Sequence (P21728 whole entry, looked up): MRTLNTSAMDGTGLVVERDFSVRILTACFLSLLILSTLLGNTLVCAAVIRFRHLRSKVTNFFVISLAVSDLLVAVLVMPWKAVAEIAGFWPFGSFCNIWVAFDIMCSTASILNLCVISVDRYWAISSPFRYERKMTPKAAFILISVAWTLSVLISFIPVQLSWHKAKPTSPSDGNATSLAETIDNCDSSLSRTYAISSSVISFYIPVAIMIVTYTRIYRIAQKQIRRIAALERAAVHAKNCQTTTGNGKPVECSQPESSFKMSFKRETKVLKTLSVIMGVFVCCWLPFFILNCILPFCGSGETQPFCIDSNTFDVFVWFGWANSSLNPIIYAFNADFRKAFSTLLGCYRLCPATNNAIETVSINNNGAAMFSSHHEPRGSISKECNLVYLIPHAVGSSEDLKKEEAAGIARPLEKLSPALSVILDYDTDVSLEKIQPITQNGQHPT
Assay: Antagonist of Human D 1 Dopamine Receptor: qHTS
Conditions: HEK293 TREx D1 cells, calcium flux, dopamine EC80; at 10 µM; stronger effect = lower value
How it was run: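 HEK293 T-REx cells expressing inducible, force-coupled D1 receptor; no-wash Ca dye, 30–90 min RT. Cmpd → 180 s read at 1 Hz → EC80 DA → 180 s read.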
On the % scale 0 is the no-effect control and ±100 the full control effect.

Row | Structure (SMILES) | activity change, negative = inhibition
1 | O=C(c1cnn(-c2ccc(F)cc2)c1-n1cccc1)N1CCN(c2ccc(F)cc2)CC1 | 1.87%
2 | COc1ccccc1CN(C)C(=O)c1cc2ccccc2o1 | -35.2% (active)
3 | Cc1nnc(NC(=O)C(c2ccccc2)c2ccccc2)s1 | 0.172%
4 | CC1Sc2ccc(S(=O)(=O)CCC(=O)NCc3ccccc3Cl)cc2NC1=O (centres undefined) | -9.63%
5 | COc1cccc(NC(=O)N(Cc2cn(C)c3ccccc23)C2CCCCCC2)c1 | 17.7%
6 | CN(Cc1ccccc1)c1ccc(-c2nc(-c3ccccc3)no2)cc1[N+](=O)[O-] | -53.5% (active)
7 | CC(=O)Nc1cccc(C(=O)OCC(=O)c2ccc3c(c2)OCO3)c1 | -0.144%
8 | Cc1ccc(Cl)cc1N1CCN(C(=O)CN2C(=O)COc3ccc(S(=O)(=O)N4CCOCC4)cc32)CC1 | 3.53%
9 | COc1ccccc1CN1CCC(CNC(=O)c2cnn(-c3cccc(Cl)c3)c2C2CCN(C(=O)OC(C)(C)C)CC2)CC1 | 3.93%
10 | CC1CCN(C(=O)c2cccc(S(=O)(=O)N3CCCc4ccccc43)c2)CC1 | -43.6% (active)
11 | COc1cc(OC)cc(-c2nc3nc(C)c(CCC(=O)Nc4ccccc4)c(C)n3n2)c1 | 2.44%
12 | O=c1[nH]c2cc(Br)ccc2n2cccc12 | 17.9%
13 | NS(=O)(=O)c1ccc2nc(NC(=O)C3=COCCO3)sc2c1 | 1.85%
14 | CCc1cccc(NC(=O)CN(C)S(=O)(=O)c2ccc3[nH]c4c(c3c2)CCCC4)c1 | -15.3%
15 | COc1ccc(C(CCNCc2ccccc2F)c2ccc(F)cc2)cc1 (centres undefined) | -7.29%
16 | COc1ccc(CCNc2ncnc3c2cnn3-c2ccc(C)cc2)cc1 | -63.8% (active)
17 | O=[N+]([O-])c1ccccc1NCc1ccc(Cl)cc1 | -2.99%
18 | CN(C(=O)COc1ncnc2c1cnn2-c1ccccc1)C1CCCCC1 | 2.82%
19 | CCCn1c2ccccc2c2cnn(CC(=O)NCC3CCN(Cc4ccc(C)cc4)CC3)c(=O)c21 | -18.2%
20 | CCN(CC)CCC(c1ccc2c(c1)OCO2)c1c(OC)cc(OC)c2c(-c3ccccc3)cc(=O)oc12 (centres undefined) | -32.2% (active)
21 | Cc1cc(F)ccc1NC1(c2ccccc2)C(=O)c2ccccc2C1=O | -5.68%
22 | Cc1ccc(/C=C(\C#N)C(=O)Nc2cc(C)ccc2C)cc1 | 2.52%

Row | Structure (SMILES) | activity change, negative = inhibition
23 | NC(=O)NCCCC(=O)O | -51% (active)
24 | Cc1cc(C)cc(-n2c(SCC(=O)NCC3CCCO3)nc3c([nH]c4ccccc43)c2=O)c1 (centres undefined) | -4.35%
25 | CC(=O)Cc1nsc(NC(=O)c2ccc(COc3ccc(C)cc3)o2)n1 | -39.7% (active)
26 | CCc1cc2c(cc3c(=O)n(CC(=O)N4CCN(c5cc(Cl)ccc5C)CC4)ncn32)s1 | 5.41%
27 | COc1ccccc1-c1cc2nc(C)c(CCC(=O)NC3CCCCC3)c(C)n2n1 | 2.22%
28 | COc1ccccc1OCCNCC(O)COc1cccc2[nH]c3ccccc3c12 (centres undefined) | -58.7% (active) and -69% (active)
29 | Cn1c(N)c(C(=O)COC(=O)c2cnc(Cl)c(Cl)c2)c(=O)n(C)c1=O | 12.2%
30 | Cc1cc(C)cc(NC(c2nnc(-c3cccc(F)c3)o2)c2ccc(F)cc2Cl)c1 (centres undefined) | 12.4%
31 | COc1cc(OC)c(NC(=O)c2c3c(nn2C)-c2ccccc2SC3)cc1Cl | 2.27%
32 | Cc1ccc(C)c(S(=O)(=O)n2cnc3ccccc32)c1 | 1.78%
33 | CN(C(=O)c1ccc2c(c1)N(Cc1cccc(Cl)c1)C(=O)c1ccccc1S2=O)C1CCCCC1 (centres undefined) | 2.7%
34 | FC(F)(F)Oc1ccc(NC(=S)NCc2ccccc2)cc1 | -19.3%
35 | CCOc1c2ccc(C(=O)NCc3ccc4c(c3)OCO4)cc2nn1C | 3.09%
36 | Cc1nn2c(=O)cc(COC(=O)CNC(=O)c3ccc(F)cc3)nc2s1 | -1.13%
37 | O=C(c1ccccc1)c1ccc(C(=O)N2CCN(c3ccccc3)CC2)cc1 | -32.4% (active)
38 | CCC(=O)N1CCc2cc(S(=O)(=O)NCCC(=O)Nc3cccc(C)c3C)ccc21 | -2.16%
39 | COc1cccc(-c2nc(CS(=O)(=O)CC(=O)N3CCN(c4cc(C)ccc4C)CC3)c(C)o2)c1 | -16.9%
40 | COc1ccc(C(=O)NC2CC(C)(C)NC(C)(C)C2)cc1OC | -30.4% (active)
41 | O=C(Nc1nnc(C2CC2)s1)c1ccccn1 | -8.58%
42 | CC1CN(CCOc2ccccc2[N+](=O)[O-])CC(C)O1 (centres undefined) | -11.6%
43 | CCN(CC)S(=O)(=O)c1ccc(N2CCN(C)CC2)c(NC(=O)Nc2ccccc2F)c1 | 7.64%
44 | CC(C)c1ccc(N2CCN(C(=O)c3ccccc3NC(=O)/C=C(\C(=O)O)c3ccccc3)CC2)cc1 | -3.41%
